Measurements taken from PubChem BioAssay (NCI).
Compounds without any hit were thinned out: in the full panel of roughly 79,000, 15% have a hit. A number with no mark means an inactive call. Active and inactive are the calls of the source. No stated cut-off is given here; in the data, active means growth inhibition above about 70%; inactive means the rest.

Columns and labels:
[1] = NCI Yeast Anticancer Drug Screen. Data for the rad50 strain (AID 155);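 further: 0% = growth of vehicle-only cultures of the same strain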; details: S. cerevisiae rad50 strain growth inhibition; at 50.0 µM; hits give high values
Summary of the method: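 Readout: growth inhibition relative to vehicle-treated cultures. Compound exposure was carried out in a genetically defined yeast strain deficient in DNA damage repair.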

[2] = NCI Yeast Anticancer Drug Screen. Data for the mec2-1 strain (AID 157); details: S. cerevisiae mec2-1 strain, at 50.0 µM, hits give high values
Summary of the method: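 Growth inhibition is read against vehicle-treated controls after compound exposure of the mec2-1 yeast strain, which is defective in DNA damage repair or cell cycle control.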

[3] = NCI Yeast Anticancer Drug Screen. Data for the sgs1 mgt1 strain (AID 161);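 further: 0% = growth of cultures given vehicle only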; details: S. cerevisiae sgs1 mgt1 strain, at 50.0 µM, hits give high values
Summary of the method: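 This yeast growth screen uses a strain with defined DNA-repair lesions; compound-treated growth is compared with vehicle-treated growth.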

[4] = NCI Yeast Anticancer Drug Screen. Data for the cln2 rad14 strain (AID 165);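 further: 0% = growth equal to vehicle treated cultures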; details: S. cerevisiae cln2 rad14 strain, at 50.0 µM, hits give high values
Summary of the method: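 Growth inhibition, relative to vehicle-treated controls, is the read-out. The test organism is a yeast strain with defined genetic alterations, cln2 rad14.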

[5] = NCI Yeast Anticancer Drug Screen. Data for the bub3 strain (AID 167); details: S. cerevisiae bub3 mutant strain, at 50.0 µM, hits give high values
Summary of the method: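 Readout: yeast growth inhibition, expressed relative to vehicle-only wells. The test organism is a mutant strain from a panel with lesions in DNA repair or checkpoint genes.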

[6] = NCI Yeast Anticancer Drug Screen. Data for the mlh1 rad18 strain (AID 175); details: S. cerevisiae mlh1 rad18 strain growth inhibition; at 50.0 µM; hits give high values
Summary of the method: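 Cells of a genetically altered yeast strain, deficient in DNA damage repair, were treated with compound. Their growth was then compared with that of vehicle-treated cultures to give inhibition.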

SMILES	growth inhibition [1]	growth inhibition [2]	growth inhibition [3]	growth inhibition [4]	growth inhibition [5]	growth inhibition [6]
CC(=O)C1CCCC(=O)/C=C/C(=O)O1 (stereo unspecified)	3.4%	-12.8%	-7%	5.8%	11.5%	-18%
COc1cc(CNc2nc3ccccc3n2Cc2ccccc2)cc(CN2CCOCC2)c1O	-4.4%	15.7%	3.7%	33.3%	9.55%	7.55%
Cc1cc([N+](=O)[O-])ccc1Sc1c2ccccc2nc2ccccc12	-63.5%	-16.2%	-13.8%	11.3%	-17.5%	-18.9%
O=c1c2cc([N+](=O)[O-])ccc2sc2ccsc12	1.6%	2.55%	-4.95%	-2.85%	-10.6%	11.9%
CCC(O)CNCc1c2ccccc2cc2ccccc12 (stereo unspecified)	20.1%	14.7%	22.1%	12.6%	1.95%	10.8%
Cc1cc(=O)oc2c(CNC(C(=O)O)C(C)C)c(O)ccc12 (stereo unspecified)	5.05%	-15.9%	-19.7%	7.5%	-16.8%	-6.4%
CCCCCc1ccc(C)cc1OC(C)=O	14.1%	-1.4%	8.85%	-14.1%	-2.75%	0.5%
NC(=O)CS(=O)Cc1cccc(Br)c1 (stereo unspecified)	-13.9%	-11.2%	-17.6%	7.35%	-1.5%	6.5%
CC(C)Cc1ccc(NC2=C(Cl)C(=O)c3ccccc3C2=O)cc1	19.3%	19.7%	13.7%	25.1%	15.1%	28.1%
Cc1ccc(NC(=O)c2ccccc2[N+](=O)[O-])cc1	12.5%	15.8%	0.1%	20.4%	-2.1%	-10.2%
COc1ccc2cc1Oc1ccc(cc1)CC1c3cc(c(OC)cc3CCN1C)Oc1c3c(cc4c1C(C2)N(C)CC4)OCO3 (stereo unspecified)	1.6%	-14.3%	-15.7%	4.65%	1.1%	3.45%
C=CCSc1ncnc2c1c(Br)cn2C1OC(CO)C(O)C1O (stereo unspecified)	96.3% (active)	97.5% (active)	97.1% (active)	97.5% (active)	96.9% (active)	98.3% (active)
CCCCCO[Si](OCCCCC)(OCCCCC)OCCCCC	3.8%	-9.3%	29.4%	-4.4%	1.55%	10.9%
COc1ccc(/C=C2\N=C(SC)NC2=O)cc1	-8.35%	0.2%	25.9%	0.95%	2%	-24.9%
CCCNC(=S)NNC(N)=O	2.5%	7.35%	-9.05%	6.15%	-11.2%	12.2%
CCOc1cc(/C=N\NC(=S)N/N=C/c2ccc(O)c(OCC)c2)ccc1O	-15.2%	-0.75%	-4.35%	1.55%	-6.65%	29.9%
Cc1ccc2nc(-c3ccc(N=NNc4ccc(-c5nc6ccc(C)c(S(=O)(=O)O)c6s5)cc4)cc3)sc2c1S(=O)(=O)O	23.5%	6.85%	-9.7%	18.2%	12.3%	18.6%
CN(C=C(c1ccccc1)c1ccccc1)c1ccccc1	-15.6%	-7.85%	2.2%	-21.6%	-12.8%	-32.6%
COc1cc(NC(=O)CCN2CCOCC2)c2ncccc2c1	41.6%	3.6%	12.8%	-29.4%	18.9%	43%
CCCCCCCCCC(O)CO (stereo unspecified)	-20.6%	-20.7%	-23.8%	6.4%	-10.6%	-5.95%
Cc1ccc(NC(=O)CCc2nnc3s/c(=C\c4cccc([N+](=O)[O-])c4)c(=O)n23)cc1	-31.4%	-8.45%	-10.6%	14%	10.7%	3.3%
